Where “and” joins values, the source holds several entries; their conditions need not be identical. Equal values may be shown once. Inconclusive results are not listed. Calls of active or inactive are those of the source. Unless noted, calls come from the whole dose curve; as a rule, active = well fitted curve in the direction sought with a large enough effect in the repeat runs; inconclusive = weak or mixed curves; inactive = no such curve, though single readings can be large; an effect the other way counts as inactive or inconclusive.
Tests used:
[1] = qHTS assay to identify small molecule antagonists of the retinoid acid receptor (RAR) signaling pathway - cell viability counter screen (AID 1159551); note: nearly all actives have a fitted effect of over 35% in size; note: potency is the fitted concentration of half-maximal effect
Procedure, shortened: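 Cytotoxicity counter screen: ATP content quantified by CellTiter-Glo luminescence in C3RL4 cells treated 6 hr at 37 C with compound and retinol (1 uM final). Cells plated at 1,000/well and cultured overnight before dosing.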

[2] = qHTS assay to identify small molecule antagonists of the estrogen related receptor (ERR) signaling pathway from Tox21 library - cell viability counter screen (AID 1224834); note: nearly all actives have a fitted effect of over 30% in size; note: potency is the fitted concentration of half-maximal effect
Procedure, shortened: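 CellTiter-Fluor fluorescence, read after 30 min at 37 C, measures viability of ERR cells. Cells plated at 2,000/well and incubated 6 h before pin-tool compound addition, then exposed 17.5 hours at 37 C.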

[3] = molecular target: Luciferin 4-monooxygenase (Photinus pyralis) (UniProt P08659); experiment: qHTS assay to identify small molecule inhibitors of firefly luciferase (AID 1224835); note: nearly all actives have a fitted effect of over 25% in size; note: potency is the fitted concentration of half-maximal effect
Procedure, shortened: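 Biochemical qHTS: compounds run as interplate titrations against purified firefly enzyme, with D-luciferin and ATP each at its KM concentration. Light output recorded by CCD imaging.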

[4] = qHTS assay to identify small molecule agonists of the constitutive androstane receptor (CAR) signaling pathway - cell viability counter screen (AID 1224836); note: nearly all actives have a fitted effect of over 45% in size; note: potency is the fitted concentration of half-maximal effect
Procedure, shortened: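 Multiplexed viability check: HepG2-CYP2B6-hCAR cells, 15-point compound dosing, 0.75 uM PK11195 final, 23 h at 37 C, CellTiter-Fluor fluorescence.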

[5] = molecular target: Nuclear receptor subfamily 1 group I member 3 (Homo sapiens) (UniProt Q14994); experiment: qHTS assay to identify small molecule agonists of the constitutive androstane receptor (CAR) signaling pathway (AID 1224839); note: nearly all actives have a fitted effect of over 15% in size; note: potency is the fitted concentration of half-maximal effect
Procedure, shortened: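 Using human hepatoma HepG2 cells engineered with hCAR and a CYP2B6-2.2kb reporter, 15-concentration compound series were incubated 24 h alongside PK11195 at 0.75 uM final, with luminescence quantified afterwards.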

[6] = qHTS assay to identify small molecule antagonists of the estrogen related receptor signaling pathway with the pleiotropic PPARgamma coactivator (PGC) from Tox21 10K library (AID 1224841; call rule not given here; note: actives are mostly falling curves and most rising ones were filed inactive; nearly all actives have a fitted effect of over 50% in size; note: potency is the fitted concentration of half-maximal effect)
Procedure, shortened: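 Luminescence (One-Glo, 30 min at room temperature) after 18 h compound treatment at 37 C of PGC/ERR reporter cells plated at 2,000 cells/well and settled 6 h beforehand.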

[7] = qHTS assay to identify small molecule agonists of the estrogen related receptor signaling pathway with the pleiotropic PPARgamma coactivator (PGC) from Tox21 10K library (AID 1224842); note: nearly all actives have a fitted effect of over 15% in size; note: potency is the fitted concentration of half-maximal effect
Procedure, shortened: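 PGC/ERR reporter cell line, 2,000 cells per well, incubated 6 h at 37 C before 23 nL compound in DMSO was added. After 18 h at 37 C, One-Glo luminescence read following 30 min at room temperature.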

[8] = molecular target: Thyrotropin receptor (Homo sapiens) (UniProt P16473); experiment: qHTS assay to identify small molecule agonists of the thyroid stimulating hormone receptor (TSHR) signaling pathway (AID 1224843; calls by dose curve; note: nearly all actives have a fitted effect of over 45% in size; note: potency is the fitted concentration of half-maximal effect)
Procedure, shortened: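 Agonist-mode screen: TSHR HEK293 cells received test chemicals for half an hour at room temperature, then HTRF cAMP detection reagents for one hour prior to fluorescence measurement. Each chemical ran as a 15-concentration series, triplicated.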

[9] = qHTS assay to identify small molecule agonists of the hypoxia (HIF-1) signaling pathway - cell viability counter screen (AID 1224844; calls by dose curve; note: nearly all actives have a fitted effect of over 50% in size; note: potency is the fitted concentration of half-maximal effect)
Procedure, shortened: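 Cytotoxicity measured by CellTiter-Glo ATP luminescence in the wells also read for beta-lactamase signal. Cells were HRE-bla ME-180 (2,000/well, 0.5% dialyzed FBS), exposed to compounds for 17 h at 37C.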

[10] = qHTS assay to identify small molecule antagonists of the constitutive androstane receptor (CAR) signaling pathway - cell viability counter screen (AID 1224837); note: nearly all actives have a fitted effect of over 45% in size; note: potency is the fitted concentration of half-maximal effect
Procedure, shortened: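 Cytotoxicity counter-screen: CellTiter-Fluor fluorescence after 23 h compound exposure (15-point qHTS) in double-stable HepG2-CYP2B6-hCAR cells, with 50 nM CITCO added.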

[11] = qHTS assay to identify small molecule antagonists of the estrogen related receptor signaling pathway with the pleiotropic PPARgamma coactivator (PGC) from Tox21 10K library - cell viability counter screen (AID 1224840; active = well fitted cell-killing curve with a large enough effect in the repeat runs, not every such curve was filed as active; note: nearly all actives have a fitted effect of over 40% in size; note: potency is the fitted concentration of half-maximal effect)
Procedure, shortened: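 Counter-screen for cytotoxicity: after 17.5 h compound exposure at 37 C, CellTiter-Fluor reagent added to PGC/ERR cells for 30 min and fluorescence read. Cells were seeded at 2,000 per well 6 h before dosing.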

[12] = molecular target: Nuclear receptor subfamily 1 group I member 3 (Homo sapiens) (UniProt Q14994); experiment: qHTS assay to identify small molecule antagonists of the constitutive androstane receptor (CAR) signaling pathway (AID 1224838);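 note: HepG2 cells stably expressing hCAR with CYP2B6 luciferase reporter stimulated by CITCO; nearly all actives have a fitted effect of over 40% in size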
Procedure, shortened: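 Antagonism measured as luciferase signal (ONE-Glo, 30 min, room temperature) in CAR-stimulated cells: HepG2-CYP2B6-hCAR double-stable line exposed 24 hr at 37 C to compound in a 15-point series plus 50 nM CITCO.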

[13] = qHTS assay to identify small molecule antagonists of the retinoic acid receptor (RAR) signaling pathway (AID 1159552; note: nearly all actives have a fitted effect of over 50% in size)
Procedure, shortened: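 Using a RARE-driven luciferase construct in C3RL4 cells, retinol at 1 uM final provided the agonist stimulus while compounds were co-applied. After 6 hours at 37 C, luminescence was recorded to flag inhibitors of retinol signaling.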

[14] = qHTS assay to identify small molecule agonists of the retinoic acid receptor (RAR) signaling pathway (AID 1159553); note: potency is the fitted concentration of half-maximal effect
Procedure, shortened: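 Luminescence was measured 30 min after luciferase reagent addition at room temperature. Before that, C3RL4 reporter cells (1,000 per well, plated overnight) were treated with compound for 6 hr at 37 C and 5% CO2.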

Measured: Potency

Thyrotropin receptor (Homo sapiens), sequence (P16473 whole entry, looked up): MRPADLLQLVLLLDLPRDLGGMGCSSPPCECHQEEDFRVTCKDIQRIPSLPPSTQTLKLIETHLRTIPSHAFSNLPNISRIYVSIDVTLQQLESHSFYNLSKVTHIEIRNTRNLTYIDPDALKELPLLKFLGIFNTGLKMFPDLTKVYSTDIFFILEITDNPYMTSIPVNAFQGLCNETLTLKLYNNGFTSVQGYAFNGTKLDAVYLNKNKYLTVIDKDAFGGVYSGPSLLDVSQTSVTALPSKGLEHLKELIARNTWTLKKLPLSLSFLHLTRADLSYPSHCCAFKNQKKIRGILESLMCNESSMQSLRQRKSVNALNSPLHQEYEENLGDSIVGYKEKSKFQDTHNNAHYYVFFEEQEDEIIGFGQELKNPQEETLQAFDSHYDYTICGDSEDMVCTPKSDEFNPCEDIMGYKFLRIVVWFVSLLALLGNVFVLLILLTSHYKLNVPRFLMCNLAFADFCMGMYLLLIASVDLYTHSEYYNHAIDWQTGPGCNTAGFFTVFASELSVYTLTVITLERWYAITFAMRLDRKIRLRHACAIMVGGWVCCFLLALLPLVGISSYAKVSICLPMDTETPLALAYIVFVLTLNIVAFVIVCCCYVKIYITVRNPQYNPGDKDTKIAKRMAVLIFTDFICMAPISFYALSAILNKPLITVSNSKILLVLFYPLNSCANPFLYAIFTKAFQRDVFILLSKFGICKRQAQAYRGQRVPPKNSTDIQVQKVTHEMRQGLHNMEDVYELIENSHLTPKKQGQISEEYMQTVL
Luciferin 4-monooxygenase (Photinus pyralis), sequence (P08659 whole entry, looked up): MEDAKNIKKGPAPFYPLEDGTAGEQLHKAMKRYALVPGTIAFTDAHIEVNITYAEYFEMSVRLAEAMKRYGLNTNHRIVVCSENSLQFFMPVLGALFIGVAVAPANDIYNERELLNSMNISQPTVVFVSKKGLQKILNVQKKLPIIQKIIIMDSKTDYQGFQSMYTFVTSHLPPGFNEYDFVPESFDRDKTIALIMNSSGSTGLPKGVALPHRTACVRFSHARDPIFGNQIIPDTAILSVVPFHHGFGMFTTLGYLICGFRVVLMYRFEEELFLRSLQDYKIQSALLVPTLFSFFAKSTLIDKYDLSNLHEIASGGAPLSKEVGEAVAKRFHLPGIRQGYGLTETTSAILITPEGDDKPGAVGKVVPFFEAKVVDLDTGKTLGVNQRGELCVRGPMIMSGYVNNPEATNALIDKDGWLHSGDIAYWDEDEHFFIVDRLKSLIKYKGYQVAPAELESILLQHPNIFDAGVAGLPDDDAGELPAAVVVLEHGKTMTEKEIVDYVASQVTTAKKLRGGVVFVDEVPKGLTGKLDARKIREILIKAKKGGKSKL
Nuclear receptor subfamily 1 group I member 3 (Homo sapiens), sequence (Q14994 whole entry, looked up): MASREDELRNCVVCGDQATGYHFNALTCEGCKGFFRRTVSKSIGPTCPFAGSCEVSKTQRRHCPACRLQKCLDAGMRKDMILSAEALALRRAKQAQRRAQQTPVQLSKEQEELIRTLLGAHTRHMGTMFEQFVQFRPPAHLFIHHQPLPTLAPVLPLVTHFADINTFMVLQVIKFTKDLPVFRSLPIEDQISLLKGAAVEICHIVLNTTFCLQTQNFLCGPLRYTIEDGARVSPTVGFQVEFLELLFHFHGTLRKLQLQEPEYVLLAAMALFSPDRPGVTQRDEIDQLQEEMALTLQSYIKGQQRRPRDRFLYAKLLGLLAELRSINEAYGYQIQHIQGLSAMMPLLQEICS

C[C@H]1O[C@@H](O[C@H]2[C@@H](O)C[C@H](O[C@H]3[C@@H](O)C[C@H](O[C@H]4CC[C@@]5(C)[C@H](CC[C@@H]6[C@@H]5CC[C@]5(C)[C@@H](C7=CC(=O)OC7)CC[C@]65O)C4)O[C@@H]3C)O[C@@H]2C)C[C@H](O)[C@@H]1O
inactive: [1] | [3] | [5] | [7] | [8]
active: [2] 43.5 nM and 75 nM | [4] 0.0975 µM | [6] 97.5 nM and 168 nM

Oc1cc(Cl)c(Cl)c(Cl)c1
active: [6] 36.6 µM
inactive: [1] | [3] | [5] | [8] | [9]

CC(=O)[O-].CC(=O)[O-].[Hg+2]
active: [1] 4.33 µM | [2] 3.86 µM | [4] 7.7 µM | [10] 4.86 µM | [11] 2.73 µM | [9] 3.47 µM

CCCCCCCCCCCCCC[P+](CCCCCC)(CCCCCC)CCCCCC (tested in a mixture with another compound)
active: [1] 27.3 µM | [2] 24.3 µM | [4] 17.2 µM | [10] 17.2 µM | [11] 24.3 µM

COC[C@H](C)N(C(=O)CCl)c1c(C)csc1C
inactive: [1] | [2] | [3] | [4] | [10] | [6] | [7] | [9]

O=[N+]([O-])c1ccc(Oc2ccc(C(F)(F)F)cc2[N+](=O)[O-])cc1
inactive: [1] | [3] | [4] | [12] | [11] | [6] | [7] | [8]

CCN(CC)C(=S)[S-].CCN(CC)C(=S)[S-].[Zn+2]
active: [1] 30.4 µM | [2] 3.41 µM | [3] 35.3 µM | [4] 3.04 µM | [10] 1.36 µM | [11] 2.41 µM
inactive: [8]

Oc1ccc(C(c2ccc(O)cc2)(C(F)(F)F)C(F)(F)F)cc1
active: [2] 54.2 µM | [5] 4.31 µM and 5.45 µM | [6] 60.8 µM | [8] 30.5 µM
inactive: [1] | [3] | [4]

CN(C)C(=S)[S-].CN(C)C(=S)[S-].[Cu+2]
active: [1] 16.7 µM | [2] 1.18 µM | [4] 3.73 µM | [10] 1.49 µM | [9] 2.67 µM

CCc1cc(C)cc(CC)c1-c1c(OC(=O)C(C)(C)C)n2n(c1=O)CCOCC2
active: [6] 8.63 µM
inactive: [1] | [3] | [4] | [11] | [7] | [8] | [9]

Cc1cc(N=Nc2ccccc2C)ccc1N
active: [14] 864 nM and 1.22 µM | [2] 27.3 µM | [3] 5.64 µM and 6.33 µM | [4] 17.2 µM and 1.09 µM | [10] 3.06 µM | [5] 30.6 µM and 48.6 µM | [11] 38.6 µM and 27.3 µM | [7] 4.33 µM and 2.43 µM
inactive: [13] | [12] | [6] | [9]
